Source: PubChem BioAssay (Broad Institute)
CDK5 p35 inh: blocks human CDK5/p35 kinase activity | Recombinant CDK5/p35, ADP-Glo luminescence, 60 min | hit rate 0.01% among 330,000 | inhibition, % at 10 µM | Q00535+Q15078;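 active means highest replicate inhibition of at least 50% and at least 75% of replicates reaching 50%; inconclusive means only one of the two criteria met; inactive means both criteria failed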;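 further: plate controls were DMSO neutral control for no effect and GW8510 at 10 µM for full effect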
Casp6 inh: blocks human caspase-6 cleavage activity | P55212 | inhibition, % at 12.5 µM | AID 686996 | hit rate 0.53% among 350,000 | purified caspase-6, Z-VEID-R110 cleavage fluorescence;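 active means mean inhibition across replicates at least about 35%, with every replicate also reaching that limit, limit read from the data; inconclusive means only one of the two criteria met; inactive means neither criterion met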;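 further: 0% = median of neutral control wells and 100% = no fluorescence left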
Target sequence (P55212 24-179 limits assumed): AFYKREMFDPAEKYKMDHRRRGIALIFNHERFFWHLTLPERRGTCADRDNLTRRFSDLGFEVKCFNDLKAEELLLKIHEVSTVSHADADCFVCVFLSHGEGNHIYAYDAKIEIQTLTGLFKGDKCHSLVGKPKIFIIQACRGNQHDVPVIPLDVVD
Target sequence (P55212 194-293 limits assumed): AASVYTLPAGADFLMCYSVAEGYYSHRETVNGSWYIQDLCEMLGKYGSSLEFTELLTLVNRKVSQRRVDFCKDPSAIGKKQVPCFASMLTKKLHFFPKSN
ALR H2O2 inh: human ALR oxidase inhibition via reduced H2O2; purified ALR, DTT oxidation, H2O2 HRP-luminol luminescence; inhibition, % (concentration not given with the values); hit rate 3.8% among 290,000; AID 485317;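 active means mean replicate inhibition above about 79%, with every replicate also reaching it, limit read from the data; inconclusive means only one of the two criteria met; inactive means mean below limit and not every replicate reaching it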
Target sequence (P55789 whole entry, looked up): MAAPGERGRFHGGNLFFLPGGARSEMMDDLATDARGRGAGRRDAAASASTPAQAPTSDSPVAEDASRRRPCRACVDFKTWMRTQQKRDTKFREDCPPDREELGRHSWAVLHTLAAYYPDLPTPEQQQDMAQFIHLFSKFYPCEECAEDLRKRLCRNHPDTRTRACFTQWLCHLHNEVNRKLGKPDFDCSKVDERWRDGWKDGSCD
Glyco luc inh: N-linked glycosylation inhibition; AID 588692; D54 ERlucT glycosylation luciferase reporter, 24 h; percent of 100 nM tunicamycin response; hit rate 0.23% among 360,000; reporter increase, % at 12.5 µM;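 active means mean luciferase reporter signal, scaled so untreated is 0 and the glycosylation-blocking control 100, at or above a set limit in every replicate; inconclusive means mean reaches the limit but not every replicate does; inactive means mean below the limit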;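 further: luciferase carries N-glycosylation sites so blocking glycosylation raises the light; 0% = median of neutral control wells and 100% = median of 100 nM tunicamycin wells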
NSD2 HMT inh: NSD2 (human) methyltransferase inhibition | O96028 | NSD2 peptide methylation, AlphaScreen, 120 min | inhibition, % at 12.5 µM | hit rate 0.54% among 310,000; in the data active means inhibition above about 50%
SUMO Mot1 rescue: inhibitors of SUMOylation pathway: yeast Mot1-301 growth rescue; S. cerevisiae Mot1-301 growth rescue, ATP luminescence, 38.5C; percent above DMSO median, 100 means doubled; growth rescue, % at 18.8 µM; hit rate 1% among 320,000; AID 2716;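 active means every valid replicate shows activation above 250% relative to neutral control wells; inactive means the rest, any valid replicate at or below 250%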;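 further: OY570 slx delta 5 strain wells were the positive control but not used for scaling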
* hit, by the source's call; ? = inconclusive; · = no result shown. Compounds with a hit are over-represented: about 3.9% of the library has one in this group of screens.

SMILES	CDK5 p35 inh	Casp6 inh	ALR H2O2 inh	Glyco luc inh	NSD2 HMT inh	SUMO Mot1 rescue
CN1C(=O)c2cc(NC(=O)C3CCOCC3)ccc2OC[C@H]2O[C@H](CC(=O)NC3CCCC3)CC[C@H]21	·	-4	·	·	·	·
c1ccc(N2CCN(c3ncccn3)CC2)cc1	2	·	98*	0	2	9
N/C(=N\OC(=O)c1ccccc1Cl)c1ccccn1	16	0	-2	-22	0	-15
Cc1noc(C)c1NC(=O)Nc1ccc2c(c1)C(=O)N([C@H](C)CO)C[C@H](C)[C@H](CN(C)CC1CC1)OCCCC[C@H](C)O2	·	-1	·	·	·	·
Cc1cc(C)nc(SCC(=O)c2cc3ccccc3oc2=O)n1	1	·	93*	7	-4	-10
COc1cccc(S(=O)(=O)N[C@@H]2C=C[C@H](CC(=O)NC3Cc4ccccc4C3)O[C@H]2CO)c1	·	-5	·	·	·	·
Cc1ccc(NC(=O)CSc2nccc(=O)[nH]2)c(S(=O)(=O)N2CCOCC2)c1	0	·	98*	2	·	·
O=C(C[C@H]1C[C@H]2c3cc(NC(=O)NC4CCCC4)ccc3O[C@H]2[C@H](CO)O1)NCc1ccccc1F	·	3	·	·	·	·
Cc1oc(-c2ccccc2Cl)nc1CS(=O)(=O)CC(=O)NC1CCCC1	-2	-1	98*	0	·	-13
Cc1ccc(CN2CCN(/N=C/c3ccc(C(=O)O)cc3)CC2)c(C)c1	0	25	8	1	2	4
O=C1CCCN1CCCNc1nc(NCc2ccccc2)nc2ccsc12	·	1	·	38*	0	·
CCN(CC)CCn1c(=S)[nH]c2ccc(Cl)cc2c1=O	-1	·	89*	2	3	8
COc1ccccc1C(=O)N/N=C/c1ccc2c(c1)OCO2	0	0	-5	-1	-6	301*
O=C(Nc1ccc(Cl)cc1)N[C@@H]1CC[C@H](CCn2cc(-c3ccccc3F)nn2)O[C@@H]1CO	·	2	·	·	·	·
CCOC(=O)c1[nH]c2ccccc2c1NC(=S)Nc1ccccc1	-2	6	98*	6	·	1
COc1ccc(CNC(=S)N2CCN(S(=O)(=O)c3cccc(F)c3)CC2)cc1	-1	1	-3	-5	0	1
Cc1ccc(OCC(=O)N/N=C\c2ccc(O)cc2)c([N+](=O)[O-])c1	3	2	87*	-1	-4	2
COc1cccc(/C=C2\SC(=O)N(CC(=O)NCCCn3ccnc3)C2=O)c1	0	-2	99*	-1	3	-23
CN(C)C(=O)[C@@H]1[C@@H](CO)[C@@H]2Cn3c(ccc(-c4ccccc4)c3=O)[C@@H]2N1C(=O)c1ccccn1	·	0	·	·	·	·
O=C(NCCc1ccc(F)cc1)c1cccs1	1	·	-1	-1	-4	1
COc1ccc(NC(=O)N[C@H]2CC[C@@H](CCNC(=O)CCN3CCCCC3)O[C@@H]2CO)cc1	·	-12	·	·	·	·
CCCCn1nnnc1SCC(=O)Nc1ccc(F)cc1	2	·	1	1	-4	-6
CCC(=O)N(C)C[C@H]1Oc2cc(-c3cccc(OC)c3)ccc2S(=O)(=O)N([C@H](C)CO)C[C@H]1C	·	-2	·	·	·	·
CNC(=O)C[C@H]1CC[C@@H]2[C@H](COc3ccc(NS(=O)(=O)c4ccccc4C)cc3C(=O)N2C)O1	·	6	·	·	·	·
Nc1cc(=O)[nH]c(SCC(=O)Nc2ccc3c(c2)CCC3)n1	-2	-3	90*	-1	25	10
SMILES	CDK5 p35 inh	Casp6 inh	ALR H2O2 inh	Glyco luc inh	NSD2 HMT inh	SUMO Mot1 rescue
Clc1cccc(Nc2nc(-c3ccncc3)cs2)c1	0	-3	-10	-8	-3	275*
C[C@H]1CN([C@@H](C)CO)C(=O)c2cc(NC(=O)NC3CCCCC3)ccc2O[C@@H]1CN(C)S(=O)(=O)c1ccccc1	·	-4	·	·	·	·
COc1ccc(NC(=O)N(C)C[C@@H]2Oc3ccc(NS(=O)(=O)c4ccc(F)cc4)cc3CC(=O)N([C@H](C)CO)C[C@H]2C)cc1	·	3	·	·	·	·
COc1ccccc1N1CCN(C(c2cccs2)C(C)NC(=O)C(=O)N2CCOCC2)CC1 (stereo unspecified)	1	1	89*	0	1	-2
COc1cc(/C=C2\Oc3cc(O)ccc3C2=O)ccc1O	23	-1	97*	-2	·	1
S=C(Nc1ccc2nsnc2c1)N1CCCCCC1	2	56*	-21	-4	153*	-3
O=C(NCc1ccc2c(c1)OCO2)c1ccco1	-3	-5	-15	-1	-2	5
CC(=O)Nc1cc(C(=O)OC(C(=O)c2ccccc2)c2ccccc2)ccc1C (stereo unspecified)	1	·	-4	0	0	-6
COc1ccc(N2Nc3n[nH]c(N)c3N2)cc1	2	·	99*	-1	6	-5
Cc1cc(NS(=O)(=O)c2ccc(NC(=O)COc3ccccc3[N+](=O)[O-])cc2)no1	0	74*	-1	1	39	291
CCC(=O)Nc1ccc(N2CCCCC2)cc1	0	·	·	0	4	-7
C[C@@H]1CN([C@@H](C)CO)C(=O)c2cc(NC(=O)CCC(F)(F)F)ccc2O[C@@H](C)CCCCO[C@H]1CN(C)S(=O)(=O)c1ccc(Cl)cc1	·	0	·	·	·	·
CCCNC(=O)N1C[C@@H]2[C@H](c3ccccc31)[C@H](CO)N2C(=O)c1ccncc1	·	2	·	·	·	·
C[C@@H]1CN([C@@H](C)CO)C(=O)c2cccc(NC(=O)C3CC3)c2O[C@@H]1CN(C)C(=O)NC1CCCCC1	·	2	·	·	·	·
CN(C)c1ccc(NC(=O)CSc2nnc(-c3ccco3)c(-c3ccco3)n2)cc1	0	2	·	2	6	11
CCc1sc(NS(C)(=O)=O)nc1-c1ccccc1	0	7	98*	0	1	91
Cc1ccc(C(=O)c2coc3ccc(O)cc23)cc1	1	-1	-20	-15	-1	-1
COC(=O)c1ccccc1NC(=S)NC(=O)c1ccc2c(c1)OCO2	0	1	98*	21	5	21
CNC[C@@H]1Oc2ccc(NC(=O)Nc3ccc(F)cc3)cc2CC(=O)N([C@@H](C)CO)C[C@@H]1C	·	0	·	·	·	·
O=C(/C=C\c1ccco1)Oc1cccc2cccnc12	2	60*	-1	-1	2	450
CCCN1C(=O)CC(=O)N=C1SCC(=O)Nc1ccccc1F	-2	1	99*	-1	-2	11
N#C/C(=N\Nc1ccc(F)cc1)C(=N)N1CCCCC1	-3	·	64	-12	1	59
COc1ccccc1NC(=O)N[C@H]1CC[C@@H](CCNS(=O)(=O)c2ccc(Cl)cc2)O[C@H]1CO	·	0	·	·	·	·
CN(CC(=O)NCCN1CCN(c2ccccc2)CC1)S(=O)(=O)c1ccc2c(c1)CCC(=O)N2	-1	3	98*	0	·	93
